Reference: PubChem BioAssay (NCATS)
Values joined by “and” are separate entries in the source; they are usually repeats but may differ in a detail not shown here. Equal entries are not always repeated. A number with no mark means an inactive call. Records with an inconclusive call do not appear. Active and inactive are the calls of the source. Unless noted, the call rests on the fitted dose curve; in most records, active means well fitted activation curve with a large enough effect; inconclusive means small, poorly fitted or top-dose-only effect; inactive means flat fitted curve, though single readings scatter.

System: not listed separately
Assay: qHTS assay for small molecule activators of the p53 signaling pathway (AID 651743; active means well fitted activation curve with a large enough effect in the signal ratio, not every such curve was filed as active; the % refers to the signal ratio; further: potency means the concentration at half of the fitted maximal effect; on activation: series mostly up to about 92 µM; % of control where 0% means no effect)
Settings: HCT-116 p53RE-bla, beta-lactamase FRET ratio, 16 h; activation: stronger effect = higher value
Summary of the method: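 Following 16 hours of compound exposure at 37 C, HCT-116 cells bearing the p53RE-bla reporter were loaded with LiveBLAzer B/G FRET substrate for 2 hours at room temperature and fluorescence intensity was recorded.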

| Compound | activation | Potency |
| --- | --- | --- |
| C[C@]12CCC(=O)C=C1CC[C@@H]1[C@@H]2C(=O)C[C@@]2(C)[C@H]1CC[C@]2(O)C(=O)CO | -9.05% |  |
| O=c1[nH]c(=O)n([C@H]2C[C@H](O)[C@@H](CO)O2)cc1Br | 3.27% |  |
| O=C(O)CCCCCCCC(=O)O | -3.2% |  |
| C[C@]12C=CC(=O)C=C1CC[C@H]1[C@@H]3C[C@@H](O)[C@](O)(C(=O)CO)[C@@]3(C)C[C@H](O)[C@@]12F | -0.529% |  |
| Nc1nc(N)c2nc(-c3ccccc3)c(N)nc2n1 |  | 20 µM (active) |

System: not listed separately
Assay: qHTS assay for small molecule activators of the nuclear factor-kappa B (NF-kB) signaling pathway (AID 651749; active means well fitted activation curve with a large enough effect in the signal ratio; the % refers to the signal ratio; further: series mostly up to about 77 µM; % of control where 0% means no effect)
Settings: NF-kB-bla ME-180 cells, beta-lactamase FRET ratio, 16 h; stronger effect = higher value
Summary of the method: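 In this qHTS format, compounds acting as activators increase NF-kB-driven beta-lactamase in ME-180 cells, measured as disrupted FRET after 16 hr exposure at 37C and 5% CO2.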

| Compound | activation |
| --- | --- |
| NC(=O)N1c2ccccc2C=Cc2ccccc21 | -0.533% and -3% |
| C[C@]12CCC(=O)C=C1CC[C@@H]1[C@@H]2C(=O)C[C@@]2(C)[C@H]1CC[C@]2(O)C(=O)CO | -0.64% |
| O=c1[nH]c(=O)n([C@H]2C[C@H](O)[C@@H](CO)O2)cc1Br | 0.708% |
| O=C(O)CCCCCCCC(=O)O | 0.884% |
| CC(=O)[C@@]1(O)CC[C@H]2[C@@H]3CCC4=CC(=O)CC[C@]4(C)[C@H]3CC[C@@]21C | 0.354% |

System: not listed separately
Assay: qHTS assay for environmental chemicals that activate the Aryl hydrocarbon Receptor (AhR) signaling pathway (AID 651777); further: % of control where 0% means no effect; nearly all actives have a fitted effect of over 15% in size
Settings: 1A2-DRE human hepatoma cells, luciferase, 24 h; activation: stronger effect = higher value
Summary of the method: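 Human hepatoma 1A2-DRE cells, stably carrying a dioxin response element and CYP1A2 promoter driving luciferase, were exposed to compounds for 24 hr at 37 C and 5% CO2. Luciferase signal was then read after 30 min One-Glo at room temperature.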

| Compound | activation |
| --- | --- |
| NC(=O)N1c2ccccc2C=Cc2ccccc21 | 0.886% and -3.46% |
| C[C@]12CCC(=O)C=C1CC[C@@H]1[C@@H]2C(=O)C[C@@]2(C)[C@H]1CC[C@]2(O)C(=O)CO | -0.997% |
| O=c1[nH]c(=O)n([C@H]2C[C@H](O)[C@@H](CO)O2)cc1Br | 0.877% |
| O=C(O)CCCCCCCC(=O)O | -0.0037% |
| C[C@]12C=CC(=O)C=C1CC[C@H]1[C@@H]3C[C@@H](O)[C@](O)(C(=O)CO)[C@@]3(C)C[C@H](O)[C@@]12F | 0.771% |
| Nc1nc(N)c2nc(-c3ccccc3)c(N)nc2n1 | 13.5% and 13.2% |

Molecular target: Peroxisome proliferator-activated receptor alpha (Homo sapiens) (UniProt Q07869)
Sequence (Q07869 whole entry, looked up): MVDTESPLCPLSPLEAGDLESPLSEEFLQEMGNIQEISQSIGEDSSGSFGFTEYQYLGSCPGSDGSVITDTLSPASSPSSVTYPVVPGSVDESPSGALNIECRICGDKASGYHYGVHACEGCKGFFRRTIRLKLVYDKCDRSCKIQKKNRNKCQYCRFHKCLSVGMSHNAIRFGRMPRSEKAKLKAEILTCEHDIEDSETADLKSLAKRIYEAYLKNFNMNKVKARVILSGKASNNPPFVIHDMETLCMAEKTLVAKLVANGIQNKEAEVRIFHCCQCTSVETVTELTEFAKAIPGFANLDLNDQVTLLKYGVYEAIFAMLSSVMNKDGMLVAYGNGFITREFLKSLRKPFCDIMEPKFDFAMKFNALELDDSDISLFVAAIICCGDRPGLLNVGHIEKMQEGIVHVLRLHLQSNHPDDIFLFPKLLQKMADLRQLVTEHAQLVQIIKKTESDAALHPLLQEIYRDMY
Assay: qHTS assay for small molecule agonists of the peroxisome proliferator-activated receptor alpha (PPARalpha) signaling pathway (AID 651778); further: % of control where 0% means no effect
Settings: PathHunter PPARalpha complementation, chemiluminescence, 6 h; stronger effect = higher value
Summary of the method: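 Enzyme-fragment complementation assay in which ligand-bound PPARalpha translocates and forms an active enzyme that generates chemiluminescence. Cells were plated overnight, exposed to compound for 6 hr at 37 C, and then given detection reagent for 60 min at room temperature.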

| Compound | max response |
| --- | --- |
| NC(=O)N1c2ccccc2C=Cc2ccccc21 | -1.1% and -0.275% |
| C[C@]12CCC(=O)C=C1CC[C@@H]1[C@@H]2C(=O)C[C@@]2(C)[C@H]1CC[C@]2(O)C(=O)CO | -0.227% |
| O=c1[nH]c(=O)n([C@H]2C[C@H](O)[C@@H](CO)O2)cc1Br | -2.48% |
| O=C(O)CCCCCCCC(=O)O | -1.61% |
| CC(=O)[C@@]1(O)CC[C@H]2[C@@H]3CCC4=CC(=O)CC[C@]4(C)[C@H]3CC[C@@]21C | -2.31% |
| C[C@]12C=CC(=O)C=C1CC[C@H]1[C@@H]3C[C@@H](O)[C@](O)(C(=O)CO)[C@@]3(C)C[C@H](O)[C@@]12F | 4.65% |
| Nc1nc(N)c2nc(-c3ccccc3)c(N)nc2n1 | -0.436% and -0.649% |
